The values below come from PubChem BioAssay AID1851 (National Center for Advancing Translational Sciences (NCATS), 2009).

The structures appear in SMILES notation. The campaign covered roughly 16,000 compounds. About 5,700 (36%) were called active. Roughly 24% stayed inconclusive and do not appear here. The list shows a part of the results. A number with no mark means an inactive call. The call rests on the fitted dose curve; in most records, active means well fitted curve in the direction sought with a large enough effect; inconclusive means small, poorly fitted or top-dose-only effect, or effect the other way; inactive means no such curve, though single readings can be large or run the other way.
On the % scale 0 is the no-effect control and ±100 the full control effect.

For this assay, the target named is Cytochrome P450 1A2 (Homo sapiens) (UniProt P05177). The assay is described as follows: Cytochrome panel assay with activity outcomes. Particulars: recombinant CYP, pro-luciferin dealkylation, luminescence, p450-cyp1a2; series mostly up to 57.1 µM; activity, negative = inhibition: at the top concentration.
Cytochrome P450 1A2 (Homo sapiens), sequence (P05177 whole entry, looked up): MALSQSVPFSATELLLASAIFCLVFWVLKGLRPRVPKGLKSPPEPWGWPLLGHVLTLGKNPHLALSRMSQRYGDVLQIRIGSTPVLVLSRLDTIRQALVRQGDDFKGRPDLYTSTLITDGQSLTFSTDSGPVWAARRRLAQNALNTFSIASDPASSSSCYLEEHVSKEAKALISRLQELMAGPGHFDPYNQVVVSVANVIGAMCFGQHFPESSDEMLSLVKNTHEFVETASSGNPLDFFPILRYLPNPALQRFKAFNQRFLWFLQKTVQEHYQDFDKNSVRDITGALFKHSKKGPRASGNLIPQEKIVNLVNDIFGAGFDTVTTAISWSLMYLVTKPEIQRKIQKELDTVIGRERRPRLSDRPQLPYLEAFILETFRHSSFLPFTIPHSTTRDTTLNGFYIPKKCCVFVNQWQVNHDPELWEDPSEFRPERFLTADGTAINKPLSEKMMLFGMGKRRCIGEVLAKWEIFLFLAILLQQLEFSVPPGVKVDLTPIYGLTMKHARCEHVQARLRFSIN
As to `CN(C)c1ncc2ncc(=O)n(CCc3ccccc3)c2n1`, the AC50 (usually the midpoint of the concentration-response curve, whichever way the signal moves) was 0.794 µM (active).

With `Nc1cc(C(=O)O)[nH]c(=O)n1`, the “activity, negative = inhibition” value is -6.95% [at 11.4 µM].

Turning to `O=[N+]([O-])c1ccc(Nc2nc3ccccc3s2)cc1`, the activity, negative = inhibition was -20% [at 11.4 µM].

For `O=C(O)CC1(C(=O)O)CCCCC1`, the activity, negative = inhibition was 5.1% [at 2.29 µM].

Turning to `COc1cccc(C(=O)NCCN2CCOCC2)c1`, the “activity, negative = inhibition” value is -9.55%.

Consider `COc1cccc(C(=O)NNC2=CC(=O)CC(C)(C)C2)c1`, for which the “activity, negative = inhibition” value is 1.45%.

For the molecule `Cn1ncc2c(NCCc3ccccc3)nc(Cl)nc21`, the AC50 was 2.51 µM (active).

For `CN(C)c1cc(-c2cccc(NS(C)(=O)=O)c2)ncn1`, the AC50 is 1.26 µM (active).

As for `CC(C)(C)CC(C)(C)c1cc(O)c(O)c(CN2CCCCC2)c1`, the activity, negative = inhibition is -0.989% [at 11.4 µM].

Turning to `COc1ccc(NC(=O)CSc2ccc3c4c(cccc24)C(=O)c2ccccc2-3)cc1`, the AC50 is 1.58 µM (active).

Turning to `Fc1cccc(F)c1C(Nc1nncs1)Nc1nncs1`, the activity, negative = inhibition was 12.3% [at 2.29 µM].

`CCOc1ccc(CCNC(=O)CCCN2C(=O)c3ccccc3C2=O)cc1OCC`: the “activity, negative = inhibition” value was -7.98%.

Turning to `COCCn1c(=O)c(CCc2ccccc2)nc2cnc(N(C)C)nc21`, the AC50 was 1.26 µM (active).

In the case of `COc1cc(C)ccc1OCCCOc1ccccc1Cl`, the AC50 is 2.51 µM (active).

With `Clc1ccc(Cl)c(SCCCN2CCNCC2)c1`, the concentration at half-maximal activity (AC50) is 0.501 µM (active).

Regarding `CCOC(=O)c1cc2c(=O)n3ccccc3nc2n(CCOC)c1=NC(=O)C(C)(C)C`, the AC50 is 3.16 µM (active).

With `COCCNC(=O)CSc1ncnc2sccc12`, the “activity, negative = inhibition” value was -12.2%.

`c1c[nH]c(CN2CCOCC2)n1`: the activity, negative = inhibition was 6.41% [at 11.4 µM].

For the molecule `O=C(O)c1cc(-c2ccncc2)nc2ccccc12`, the activity, negative = inhibition was -9.92% [at 11.4 µM].

For the molecule `CCOc1ccc(CC(C(N)=O)C(N)=O)cc1CN(C)C`, the “activity, negative = inhibition” value is -1.76%.

Consider `O=C(CSc1nc2ccccc2c(=O)n1NC(=O)Cc1ccccc1)NCc1ccccc1Cl`, for which the AC50 is 15.8 µM (active).

In the case of `Cc1ccccc1-n1nc2c(c1NC(=O)c1ccc(S(=O)(=O)N(C)C)cc1)CSC2`, the “activity, negative = inhibition” value is -8.24%.

As to `CCc1ccccc1OC[C@@H](O)CN[C@H]1CCCc2ccccc21`, the AC50 is 12.6 µM (active).

As to `O=C(c1coc2ccccc2c1=O)N1CCN(c2cccc(C(F)(F)F)c2)CC1`, the AC50 was 31.6 µM (active).

As to `COCCNc1ccnc(-c2c(C)noc2C)n1`, the AC50 is 2.51 µM (active).

Regarding `COCCNc1nc(-c2ccc(N(C)C)cc2)nc2ccccc12`, the half-maximal activity concentration (AC50) is 0.631 µM (active).

For the molecule `CC1(C)CC(=O)C2=C(C1)N(Cc1ccccc1)C(=O)C2(O)C(F)(F)F` (configuration not stated), the “activity, negative = inhibition” value is 6.23%.

On to `O=C(c1csnn1)N1CCC2(CC1)CN(Cc1cc(C(F)(F)F)cc(C(F)(F)F)c1)C2`, for which the “activity, negative = inhibition” value is 5.18%.

As to `O=c1cnc2cnc(Oc3cccc(Cl)c3)nc2n1Cc1ccc(F)cc1`, the AC50 was 15.8 µM (active).

`CCNc1ncc2nc(C)c(=O)n(Cc3cccc(OC)c3)c2n1`: the AC50 was 3.16 µM (active).

In the case of `CCCn1cnc2c1c(=O)n(CCCCC(C)=O)c(=O)n2C`, the AC50 is 12.6 µM (active).

Turning to `COCc1nc2c([nH]1)c(=O)n(C)c(=O)n2CC(C)C`, the AC50 was 12.6 µM (active).

As to `C[N+]1(CCCC[N+]2(C)CCCCCCC2)CCCCCCC1`, the activity, negative = inhibition was -10.4% [at 2.29 µM].

With `C#CCCCO/N=C1/C[C@@H](O)[C@@H](O)[C@@H]2[C@@H]3C(=O)N(Cc4ccccc4)C(=O)[C@H]3CC[C@H]12`, the activity, negative = inhibition was 0.662% [at 11.4 µM].

As to `COc1ccc(N2CCN(C(=S)Nc3cccc(C)c3)CC2)cc1`, the “activity, negative = inhibition” value is -11%.

Consider `Cc1nc2cnc(N3CCN(C)CC3)nc2n(CCc2ccccc2)c1=O`, for which the AC50 was 10 µM (active).

Regarding `O=P(Cc1cc[n+]([O-])cc1)(c1ccccc1)c1ccccc1`, the “activity, negative = inhibition” value was 13.4%.

On to `O=c1c2c(-c3ccc(Cl)cc3)csc2nc2n1CCC2`, for which the AC50 is 1.26 µM (active).

Turning to `C=CCNC(=O)C1CCN(S(=O)(=O)CC)CC1`, the “activity, negative = inhibition” value was -0.27%.

On to `N#Cc1cccc(-c2ccc3ncnc(NCc4cccs4)c3c2)c1`, for which the AC50 was 0.1 µM (active).

Take `Cc1ccc(SCc2ccc(C(=O)NCc3ccncc3)cc2)cc1`: the AC50 was 0.355 µM (active).

On to `CCn1c(-c2ccoc2C)n[nH]c1=S`, for which the half-maximal activity concentration (AC50) is 22.4 µM (active).

In the case of `O=C(N/N=C1/C[C@@H](O)[C@@H](O)[C@@H]2[C@H]3C(=O)N(c4ccc(F)cc4F)C(=O)[C@@H]3CC[C@@H]12)OCc1ccccc1`, the activity, negative = inhibition is -2.1% [at 11.4 µM].

For `N[C@@H](Cc1c[nH]c2ccccc12)C(=O)O`, the “activity, negative = inhibition” value is -1.28%.

Turning to `COc1ccc(S(=O)(=O)N(CCc2ccccc2)CC(=O)N2CCOCC2)cc1`, the “activity, negative = inhibition” value was -25.1%.

As to `CCOC(=O)c1ccc(NC(=O)C(=O)NCC2CCCO2)cc1` (configuration not stated), the “activity, negative = inhibition” value was -12.1%.

Regarding `C=CC[C@@H]1C=C[C@H](Oc2ccc(C)cc2)[C@H](COC(=O)NCc2cccc3ccccc23)O1`, the “activity, negative = inhibition” value was -8.02% [at 11.4 µM].

Consider `COc1cc(/C=C(\C#N)c2nc3c(s2)CC(C)CC3)ccc1O` (configuration not stated), for which the AC50 was 1.12 µM (active).

With `COc1ccc2[nH]cc(CCNc3ccnc(-c4ccoc4)n3)c2c1`, the AC50 is 0.501 µM (active).

As for `COCCNC(=O)CCn1c(=O)oc2ccccc21`, the “activity, negative = inhibition” value is -5.72%.

On to `O=C(c1ccco1)N1CCC2(CCN(Cc3ccccc3)CC2)CC1`, for which the “activity, negative = inhibition” value is 0.0929%.

For the molecule `Cc1ccc(C(=O)Nc2ccccc2Oc2ccccc2)cc1[N+](=O)[O-]`, the AC50 is 12.6 µM (active).

In the case of `O=C(N/N=C\c1cccc(O)c1)c1ccncc1`, the activity, negative = inhibition was -15.7% [at 11.4 µM].

In the case of `CO[C@@H]1COC(=O)[C@H](C)NC(=O)[C@@H](C)COC(=O)CCC[C@H]1C`, the activity, negative = inhibition was -10.3% [at 11.4 µM].

With `CCc1ccc2c(-c3cccc(Cl)c3)nc(=O)n(CC)c2n1`, the AC50 is 0.126 µM (active).

In the case of `CC(C(=O)NC1CCCC1)N(C(=O)c1snc(C(N)=O)c1N)c1ccc2c(c1)OCCO2` (configuration not stated), the “activity, negative = inhibition” value was -27.6%.

As to `C=CCC(C)(NCc1ccccc1)c1ccco1` (configuration not stated), the “activity, negative = inhibition” value is -27.6%.

As to `O=C(Nc1cnn(Cc2ccc(Cl)cc2Cl)c1)c1cc(-c2cccs2)on1`, the AC50 is 2.51 µM (active).

With `O=C(Cn1c(-c2cscn2)nc2ccccc21)Nc1cc(F)ccc1F`, the AC50 is 2.51 µM (active).

For the molecule `O=C(Nc1ccc(-c2nc3ccccc3o2)cc1)c1ccc(N2CCOCC2)c([N+](=O)[O-])c1`, the “activity, negative = inhibition” value was -22.7%.

`Cc1cc(NC(=O)C2C3C(=O)N(Cc4ccc(Cl)cc4)C(C(=O)NC(C)(C)C)C34C=CC2(C)O4)no1` (configuration not stated): the “activity, negative = inhibition” value is 2.8%.

For `O=C(c1cc(C(F)(F)F)cc(C(F)(F)F)c1)N1CCC2(CCN(Cc3nccs3)CC2)CC1`, the “activity, negative = inhibition” value is -7.63%.
